Source: PubChem BioAssay (National Center for Advancing Translational Sciences (NCATS))
nsP2pro inh = CHIKV nsP2 protease inhibition, primary qHTS | Q8JUX6 | FRET peptide cleavage, nsP2pro, fluorescence 1 h | Potency, µM (series often up to 24.9 µM), for the others: at the highest dose activity change, negative = inhibition, hits mostly inhibitors | hit rate 1.1% among 31,000; calls by dose curve; also: nearly all actives have a fitted effect of over 60% in size
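FRET cleavage of 2.5 uM peptide 2 by 150 nM CHIKV protease domain at pH 8.0 (Tris, Tween 20). Compounds at 7 concentrations (up to 25 uM) preincubated 15 min. Fluorescence read after 1 h at room temperature.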
An asterisk follows results filed as active; ! = not active in a repeat; [ ] = dose if it differs, or a comment. Shown is part of a subset that was picked to be rich in hits. % is scaled to controls: 0 for no effect and ±100 for the full control effect; potency is read from the fitted curve at half-maximal effect.

Cc1cccc(OCc2nc(C#N)c(NCc3ccccc3Cl)o2)c1 was read as nsP2pro inh -13%.
Cc1cc(SCC(=O)NCc2ccccc2Cl)nc(=O)[nH]1 was read as nsP2pro inh -19%.
`CCCC(=O)Nc1ccccc1OCc1cc(=O)n2cc(C)ccc2n1` gave nsP2pro inh -20%.
For CNC(=O)[C@H]1C[C@]2(CCCCNC2=O)N(C(=O)c2cccc(C#N)c2)[C@H]1c1ccco1 the results were nsP2pro inh -4%.
CC(O)C(=O)N1CCc2[nH]nc(C(c3ccccc3)c3ccccc3)c2C1 (stereo not drawn) was read as nsP2pro inh -5%.
For Cn1ccc(C(=O)N2CC3ON=C(C(=O)NCCc4ccc(Cl)cc4)C3C2)n1 (stereo not drawn) the results were nsP2pro inh -1%.
Screening CCc1ccc(-c2cc3n(n2)CCCN(C(=O)CCc2cc(Cl)no2)C3)cc1 returned nsP2pro inh 10%.
Screening O=C(O)c1ccc(CN2CC(COc3ccccc3)C3(C2)CN(c2ccccc2)C3)cc1 (stereo not drawn) returned nsP2pro inh -22%[39.2 µM].
For Cc1ccc(CCNC(=O)c2c(C)nn(-c3ccc(F)cc3)c2-n2cccc2)cc1 the results were nsP2pro inh -17%.
`CSCc1noc(CNC(=O)c2ccc(-c3ccccc3Cl)o2)n1` gave nsP2pro inh 5%.
`CCOc1cccc(CNc2ccc(O)cc2)c1OCc1ccccc1Cl` gave nsP2pro inh 11µM*.
`CN(Cc1cnn(-c2ccc(F)cc2)c1)c1cc(C2CC(O)C2)ncn1` (stereo not drawn) gave nsP2pro inh -1%.
`CC(=O)c1cccc(NC(=O)NC[C@H]2C[C@@H]3CCN2C[C@@H]3c2cc(-c3ccc(F)cc3)nc(C)n2)c1` gave nsP2pro inh inactive.
For O=C(COc1ccccc1)NCCc1csc(-c2cccc(F)c2)n1 the results were nsP2pro inh -18%.
Screening COc1ccc(C(=O)n2nc(-c3ccco3)nc2NCc2cccs2)cc1OC returned nsP2pro inh 13µM*.
Screening COc1cc2[nH]c(=O)n(Cc3ccc(C(=O)N4CCN(c5cccc(C)c5C)CC4)cc3)c(=O)c2cc1OC returned nsP2pro inh -12%.
Cc1ccccc1N(C)C1CN([S+](=O)([O-])c2c(C)noc2C)C1 was read as nsP2pro inh -17%.
`CC[C@@H](CO)NC(=O)[C@@H]1C=C2c3cccc4[nH]cc(c34)C[C@H]2N(C)C1` gave nsP2pro inh -6%.
`CCOC(=O)[C@H](CS)NCCN[C@@H](CS)C(=O)OCC` gave nsP2pro inh 11µM*.
CN(C)C(=O)N1CCN(C2CCNCC2)C(=O)C1 was read as nsP2pro inh 13µM*.
CC1=C2CC(=O)C(C)CC/C=C(\C)CC2(O)OC1=O (stereo not drawn) was read as nsP2pro inh -9%.
Screening O=S(=O)(Nc1nccs1)c1ccc(NCc2cccc(Cl)c2O)cc1 returned nsP2pro inh inactive.
`Cc1cc2c(s1)c1cnn(Cc3c(F)cccc3F)c(=O)c1n2C` gave nsP2pro inh -1%.
`CCCCCCCCCCCCCCCCCCCCCC(=O)Nc1ccn([C@@H]2O[C@H](CO)[C@@H](O)[C@@H]2O)c(=O)n1` gave nsP2pro inh -4%[10 µM].
`CC(C)C(=O)N1CCn2c(nnc2C2CCN(Cc3cc(Cl)ccc3F)C2)C1` (stereo not drawn) gave nsP2pro inh -5%.
`COc1ccc(N2CCN(c3oc(-c4ccccc4C)nc3S(=O)(=O)c3ccccc3)CC2)cc1` gave nsP2pro inh -19%.
For O=C1Nc2ccccc2C1Cc1cc(Cl)c(O)c(Cl)c1 (stereo not drawn) the results were nsP2pro inh -4%.
`CCOC(=O)C1=C(CS(=O)(=O)c2ccc(F)c(C)c2)NC(=O)NC1c1ccccc1OC` (stereo not drawn) gave nsP2pro inh -3%.
`Cc1oc2c(c1C(=O)N1CCOCC1)CN(Cc1cccnc1)CC2` gave nsP2pro inh -11%.
Screening O=C(c1ccccc1)N1CCC2(CC(Cc3ccccc3)=NO2)C1 (stereo not drawn) returned nsP2pro inh -3%[39.2 µM].
`O=C(O)c1ccc(-c2ccc3ncnc(NCc4nccs4)c3c2)o1` gave nsP2pro inh 11µM*.
For COc1ccc2[nH]c(C(=O)N3C[C@@H](CO)[C@H](c4ccccn4)C3)cc2c1 the results were nsP2pro inh -8%.
`CC1=C2C[C@@]3(C)[C@@H](CCC[C@@H]3C)C[C@@]2(O)OC1=O` gave nsP2pro inh -27%.
O=C(NCc1ccc(F)c(F)c1)c1ccc2nnc(Cc3ccco3)n2c1 was read as nsP2pro inh -16%.
CCNC(=O)CN1CCC(=O)N(Cc2ccc(F)cc2)C(C(C)C)C1 (stereo not drawn) was read as nsP2pro inh 4%.
Screening Cc1cccc(Cn2cc(S(=O)(=O)c3cccc(Cl)c3)c(=O)c3cc(F)c(N4CCOCC4)cc32)c1 returned nsP2pro inh -15%.
O=C(OCC1=CC(O)C2C=CO[C@@H](O[C@@H]3O[C@H](CO)[C@@H](O)[C@H](O)[C@H]3O)C12)c1ccccc1 (stereo partly drawn) was read as nsP2pro inh 22%[10 µM].
COc1ccc(-n2c(-c3ccccc3F)nc3c(cnn3-c3ccc(C)cc3)c2=O)cc1 was read as nsP2pro inh 11µM*.
`O[C@@H]1CO[C@H]2[C@@H]1OC[C@@H]2n1nnnc1SCc1ccco1` gave nsP2pro inh 11µM*.
`O=C(NCC1CC1)c1nc2c(o1)CCN(CCCc1ccccc1)CC2` gave nsP2pro inh 10µM*.
Screening CCCCN1C(=O)c2ccccc2C1=O returned nsP2pro inh -7%.
`O=C(CC1C(=O)OCCN1Cc1ccccc1)Nc1cccc(C(F)(F)F)c1` (stereo not drawn) gave nsP2pro inh -16%.
For CSc1ncc(C(=O)N2CCN(c3cccc(Cl)c3)CC2)c(C)n1 the results were nsP2pro inh -22%.
`COC(=O)N1CCCCC1C(=O)N1CCC2(CC1)c1nc[nH]c1CCN2C` (stereo not drawn) gave nsP2pro inh -11%.
`C[N+](C)(C)CC(O)CC(=O)O` (stereo not drawn) gave nsP2pro inh -5%.
For CCOC(=O)c1cnn(-c2ccc(C(=O)Nc3cccc(C(C)=O)c3)cc2)c1N the results were nsP2pro inh -16%.
CCOC(=O)c1cccc(NC(=O)CCSCCc2ccccn2)c1 was read as nsP2pro inh -14%.
CC(NC(=O)[C@H](Cc1ccccc1)NC(=O)OCc1ccccc1)C(=O)CF (stereo partly drawn) was read as nsP2pro inh -28%.
`Cc1ccc(CNC(=O)CCSCc2cnn(-c3ccccc3)c2-n2cccc2)cc1` gave nsP2pro inh -5%.
COc1ccccc1Oc1ccc(N(Cc2cccnc2)S(=O)(=O)CC(F)(F)F)cc1 was read as nsP2pro inh 11µM*.
`C[C@H](NCCc1ccc(O)cc1)[C@H](O)c1ccc(O)cc1` gave nsP2pro inh -1%.
Cc1cc2c(s1)Nc1ccccc1N=C2N1CCN(C)CC1 was read as nsP2pro inh 11µM*!.
Screening O=C(O)c1ccc(-c2ccc3ncnc(NCC4CCCO4)c3c2)o1 (stereo not drawn) returned nsP2pro inh 4%.
